PubChem BioAssay
The source made the active and inactive calls.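 The calls were made as follows, unless noted: active = compound raises insulin release from rat beta cells at 5 mM glucose, no numeric limit stated; inactive = the rest.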

Key:
[1] = stimulators of nuclear beta-catenin in C2C12, primary screen, imaging, WNT3A-conditioned medium, mouse C2C12, NPC library (AID 1117326; in the data active = nuclear beta-catenin stimulation mostly above about 4.2%, no sharp cut-off; inactive = mostly below about 10%); details: stronger effect = higher value
[2] = stimulators of insulin release from INS-1E, primary screen, cell-based, 5 mM glucose, NPC library (AID 1117329); details: rat INS-1E insulin secretion, at 10 µM, stronger effect = higher value
[3] = growth inhibition of GSK3B-pretreated HCT116 cells – cell-based, CellTiter-Glo, 0.2 to 20 µM (AID 1117336;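 active = compounds lowering colon cancer cell viability after pretreatment blocking the GSK3B kinase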); details: HCT116 viability after GSK3B inhibitor, at 20 µM, stronger effect = higher value
[4] = inhibition of endothelial tube formation, primary screen, imaging, VEGF stimulated, CD31 staining, tube area, NPC library (AID 1117340;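 active = compound that reduces growth-factor-driven endothelial tube area in a mixed cell culture, no cutoff stated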); details: VEGF-stimulated ADSC/ECFC co-culture, at 10 µM, stronger effect = higher value
[5] = glucagon-like peptide 1 release enhancers, primary assay, NCI-H716 cell line, NPC library (AID 1117341;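 active = compound raises GLP1 secretion from the human gut endocrine cells, with no numeric limit stated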); details: NCI-H716 cells, at 10 µM, stronger effect = higher value
[6] = HCT116 colon cancer cell growth inhibition, primary screen, CellTiter-Glo luminescence, NPC library (AID 1117342;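 active = compounds that lower survival of HCT116 colon cancer cells in the luminescence readout, no numeric limit stated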); details: at 20 µM (top of the series)
[7] = CellTiter-Glo luminescent readout of SW480 viability loss, NPC library primary (AID 1117343;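 active = compounds that lower viability of the colon cancer cells in the luminescence readout, with no numeric limit stated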); details: CellTiter-Glo luminescence; at 20 µM (top of the series) unless noted
[8] = decreased DLD-1 cellular survival, CellTiter-Glo luminescent readout, NPC compound collection, primary HTS (AID 1117346;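 active = compounds that lower survival of DLD-1 colon cancer cells in the luminescence readout, no cutoff given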); details: DLD-1 viability, CellTiter-Glo luminescence; at 20 µM (top of the series)
[9] = biological target: Mitogen-activated protein kinase 7 (Homo sapiens) (UniProt Q13164); assay: ERK5 transactivation activators in reporter cells, primary screen, cell-based, HTS (AID 1508626;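 active = luciferase signal above three times the same-plate solvent-only control wells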;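 also: luciferase driven by Gal4-ERK5 fusion binding five Gal4 sites before minimal TATA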); details: HeLa Gal4-ERK5 transactivation, 18 h, at 5 µM, stronger effect = higher value
Sequence of Mitogen-activated protein kinase 7 (Homo sapiens) (Q13164 whole entry, looked up, the tested form may be a part): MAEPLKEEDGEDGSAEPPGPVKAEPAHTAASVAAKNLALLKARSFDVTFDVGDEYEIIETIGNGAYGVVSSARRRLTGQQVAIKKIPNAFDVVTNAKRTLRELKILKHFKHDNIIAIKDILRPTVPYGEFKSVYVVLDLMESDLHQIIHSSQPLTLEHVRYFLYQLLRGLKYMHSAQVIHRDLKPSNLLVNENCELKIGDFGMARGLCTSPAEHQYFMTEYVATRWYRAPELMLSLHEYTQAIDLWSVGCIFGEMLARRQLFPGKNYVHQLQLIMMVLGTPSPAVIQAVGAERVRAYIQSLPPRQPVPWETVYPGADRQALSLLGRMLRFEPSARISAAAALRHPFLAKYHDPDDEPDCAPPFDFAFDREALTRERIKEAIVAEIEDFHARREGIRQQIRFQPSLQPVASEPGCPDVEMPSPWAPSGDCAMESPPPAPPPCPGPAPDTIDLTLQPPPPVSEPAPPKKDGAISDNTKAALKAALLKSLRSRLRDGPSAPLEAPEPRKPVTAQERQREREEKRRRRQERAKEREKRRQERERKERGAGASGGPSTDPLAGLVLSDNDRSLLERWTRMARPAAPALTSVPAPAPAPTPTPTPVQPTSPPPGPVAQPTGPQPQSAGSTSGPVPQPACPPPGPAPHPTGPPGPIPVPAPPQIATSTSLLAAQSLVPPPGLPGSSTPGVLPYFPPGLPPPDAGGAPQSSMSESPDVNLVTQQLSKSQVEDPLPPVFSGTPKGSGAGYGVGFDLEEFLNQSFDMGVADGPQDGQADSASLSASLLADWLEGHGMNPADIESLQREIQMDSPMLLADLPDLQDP

[10] = biological target: NAD(+) hydrolase SARM1 (Homo sapiens) (UniProt Q6SZW1); assay: SARM1 TIR NADase inhibitors, cell lysate, NAD-Glo luminescence (AID 1508614;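 active = compound whose remaining NAD level is above about 45 nM, limit read from the data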;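 also: higher remaining NAD means stronger inhibition of SARM1 NADase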); details: SAM-TIR HEK293T lysate NADase, at 1 µM, stronger effect = higher value
Sequence of NAD(+) hydrolase SARM1 (Homo sapiens) (Q6SZW1 whole entry, looked up): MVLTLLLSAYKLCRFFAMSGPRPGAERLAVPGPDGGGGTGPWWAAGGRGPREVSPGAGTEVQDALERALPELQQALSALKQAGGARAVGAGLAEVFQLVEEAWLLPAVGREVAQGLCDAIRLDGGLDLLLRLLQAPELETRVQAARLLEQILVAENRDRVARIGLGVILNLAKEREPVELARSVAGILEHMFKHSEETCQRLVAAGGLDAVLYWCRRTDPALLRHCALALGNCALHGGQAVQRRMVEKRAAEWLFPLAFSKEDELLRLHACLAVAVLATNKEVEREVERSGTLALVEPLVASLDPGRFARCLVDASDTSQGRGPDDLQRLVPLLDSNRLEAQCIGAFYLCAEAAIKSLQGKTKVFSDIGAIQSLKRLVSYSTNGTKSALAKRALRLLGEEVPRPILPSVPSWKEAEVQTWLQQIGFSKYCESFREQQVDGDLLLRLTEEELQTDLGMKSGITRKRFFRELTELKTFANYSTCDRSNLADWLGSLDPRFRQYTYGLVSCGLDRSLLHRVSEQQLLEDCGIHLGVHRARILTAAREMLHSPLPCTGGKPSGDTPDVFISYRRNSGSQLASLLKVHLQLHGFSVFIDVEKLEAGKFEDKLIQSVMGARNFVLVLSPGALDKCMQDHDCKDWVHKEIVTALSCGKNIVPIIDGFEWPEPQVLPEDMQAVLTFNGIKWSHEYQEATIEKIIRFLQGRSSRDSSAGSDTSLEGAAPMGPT

O=C(O)C(S)C(S)C(=O)O (centres undefined)
0.8%: nuclear beta-catenin stimulation ([1]; stimulation, at 2 µM)
inactive: nuclear beta-catenin stimulation ([1]; at 10 µM) 2.3% | insulin secretion stimulation [2] 1.3% | viability decrease [3] -17% | tube area decrease [4] 14% | GLP1 secretion stimulation [5] 6.2% | inhibition of viability [6] -11.3% | viability decrease (inhibition) [7] -31.1% | viability decrease (inhibition) [8] -4.5% | luciferase signal [9] 96 AU

Cc1c(C)n(CCN(C)C)c2ccc(C(=O)OCCN(C)C)cc12
14.1%: nuclear beta-catenin stimulation ([1]; stimulation, at 2 µM)
active: viability decrease (inhibition) [7] 71.7%
inactive: nuclear beta-catenin stimulation ([1]; at 10 µM) 1.1% | insulin secretion stimulation [2] 0.4% | viability decrease [3] 41.2% | inhibition of viability [6] 27.7% | viability decrease (inhibition) [8] 0.9%

c1ccc2ccccc2c1
7.8%: nuclear beta-catenin stimulation ([1]; stimulation, at 2 µM)
inactive: nuclear beta-catenin stimulation ([1]; at 10 µM) 0.7% | insulin secretion stimulation [2] 6.8% | viability decrease [3] 13.1% | inhibition of viability [6] 14.8% | viability decrease (inhibition) [7] -4.5% | viability decrease (inhibition) [8] 4.2%

CN1CCN(c2cc3c(nn2)Oc2ccccc2N3C)CC1
inactive: nuclear beta-catenin stimulation ([1]; at 10 µM) 0.9% | insulin secretion stimulation [2] -1.15% | GLP1 secretion stimulation [5] 5.9%
0.3%: nuclear beta-catenin stimulation ([1]; stimulation, at 2 µM)

CCCCC(=O)O[C@]1(C(=O)CO)CC[C@H]2[C@@H]3CCC4=CC(=O)CC[C@]4(C)[C@H]3[C@@H](O)C[C@@]21C
0.1%: nuclear beta-catenin stimulation ([1]; stimulation, at 2 µM)
inactive: nuclear beta-catenin stimulation ([1]; at 10 µM) -1.9% | insulin secretion stimulation [2] 1.5% | viability decrease [3] -12.8% | tube area decrease [4] -17.7% | GLP1 secretion stimulation [5] -1.5% | inhibition of viability [6] 7.7% | viability decrease (inhibition) [7] 6.4% | viability decrease (inhibition) [8] -15.9% | remaining NAD [10] 10 nM | luciferase signal [9] 72 AU

C=CC(C)(O)CCC=C(C)CCC=C(C)C (centres undefined)
-0.9%: nuclear beta-catenin stimulation ([1]; stimulation, at 2 µM)
inactive: nuclear beta-catenin stimulation ([1]; at 10 µM) 2.7% | insulin secretion stimulation [2] -0.2% | GLP1 secretion stimulation [5] 9.7%

CCCCCCCCCCCCCCCCCC[N+](C)(C)CCC[Si](OC)(OC)OC
-0.8%: nuclear beta-catenin stimulation ([1]; stimulation, at 2 µM)
inactive: nuclear beta-catenin stimulation ([1]; at 10 µM) -0.6% | insulin secretion stimulation [2] -0.25% | viability decrease [3] 14.4% | GLP1 secretion stimulation [5] -3.1% | inhibition of viability [6] 12.9% | viability decrease (inhibition) [7] -2.9% | viability decrease (inhibition) [8] 1.7%

O=C(OCCO)c1ccccc1O
-2.3%: nuclear beta-catenin stimulation ([1]; stimulation, at 2 µM)
inactive: nuclear beta-catenin stimulation ([1]; at 10 µM) 0.5% | insulin secretion stimulation [2] 0.25% | GLP1 secretion stimulation [5] -2.5%

CCCCCCCCCCCCCCCC(=O)OCC=C(C)C=CC=C(C)C=CC1=C(C)CCCC1(C)C
inactive: nuclear beta-catenin stimulation ([1]; at 10 µM) -1.5% | insulin secretion stimulation [2] 1.2% | GLP1 secretion stimulation [5] 2.7%
-0.3%: nuclear beta-catenin stimulation ([1]; stimulation, at 2 µM)

C[C@]12CC[C@@H]3c4ccc(O)cc4CC[C@H]3[C@@H]1CC[C@@H]2OC(=O)CCC1CCCC1
inactive: nuclear beta-catenin stimulation ([1]; at 10 µM) 28.4% | insulin secretion stimulation [2] 0.5% | viability decrease [3] -8.5% | GLP1 secretion stimulation [5] 3.6% | inhibition of viability [6] 6.73% | viability decrease (inhibition) [7] 27% | viability decrease (inhibition) [8] -23.3% | remaining NAD [10] 10 nM | luciferase signal [9] 84 AU
active: tube area decrease [4] 110%
2.5%: nuclear beta-catenin stimulation ([1]; stimulation, at 2 µM)

O=C(O)C1(C(=O)O)CCC1.[NH2-].[NH2-].[Pt+2]
-2.2%: nuclear beta-catenin stimulation ([1]; stimulation, at 2 µM)
inactive: nuclear beta-catenin stimulation ([1]; at 10 µM) 0% | insulin secretion stimulation [2] -0.3% | GLP1 secretion stimulation [5] 3% | inhibition of viability [6] 31.7% | viability decrease (inhibition) [7] 2.3% | viability decrease (inhibition) [8] 5.7% | remaining NAD [10] 10 nM | luciferase signal [9] 40 AU
active: viability decrease [3] 67.5% | tube area decrease [4] 55.4%

Cc1cc(-c2ccc(N=Nc3c(S(=O)(=O)O)cc4cc(S(=O)(=O)O)cc(N)c4c3O)c(C)c2)ccc1N=Nc1c(S(=O)(=O)O)cc2cc(S(=O)(=O)O)cc(N)c2c1O
-1.8%: nuclear beta-catenin stimulation ([1]; stimulation, at 2 µM)
inactive: nuclear beta-catenin stimulation ([1]; at 10 µM) -3.5% | insulin secretion stimulation [2] 2.95% | viability decrease [3] 35.2% | GLP1 secretion stimulation [5] -8.7% | inhibition of viability [6] 22.2% | viability decrease (inhibition) [7] 37.9% | viability decrease (inhibition) [8] 23.9%
